According to the supplement of paper PMC10720658:
± gives the standard deviation of the averaged measurements.

Each molecule was assayed on AEK1 (Tb927.3.2440) (assay: percent reduction in TR-FRET probe signal relative to DMSO control; higher = stronger displacement of ATP-site probe (binding)). Conditions: 1 µM; incubation time 1 h.

SMILES | percent reduction in TR-FRET probe signal [%]
Cc1n[nH]c2ccc(-c3cncc(OC[C@@H](N)Cc4ccccc4)c3)cc12 | 14.1 ± 24
Cc1ccc(S(=O)(=O)/C=C/C#N)cc1 | -7.27 ± 4.2
O=C(NC(NC(=S)Nc1ccc(F)c([N+](=O)[O-])c1)C(Cl)(Cl)Cl)C(c1ccccc1)c1ccccc1 (stereo not drawn) | 3.75 ± 8.9
Cl.N=C(N)NC(=N)NCCc1ccccc1 [Phenformin HCl] | 12.1 ± 8.3
COc1cc2ncnc(Nc3ccc(Cl)cc3F)c2cc1OC | 4.47 ± 2.8
Cc1ccc(NC(=O)c2cccc(N(C)C)c2)cc1NC(=O)c1ccc(O)cc1 | -8.68 ± 4
CC(=O)c1c(C)c2cnc(Nc3ccc(N4CCNCC4)cn3)nc2n(C2CCCC2)c1=O.Cl | -16.8 ± 5.1
NC(=O)c1ncn([C@@H]2O[C@H](CO)[C@@H](O)[C@H]2O)c1N [AICAR (Acadesine)] | -1.92 ± 11
Cc1[nH]c(/C=C2\C(=O)Nc3ccc(S(=O)(=O)N(C)c4cccc(Cl)c4)cc32)c(C)c1C(=O)N1CCN(C)CC1 | 34.1 ± 16
O=C(Cc1ccc(-c2ccc(OCCN3CCOCC3)cc2)cn1)NCc1ccccc1 | -1.26 ± 9
CN1CC[C@H](c2c(O)cc(O)c3c(=O)cc(-c4ccccc4Cl)oc23)[C@H](O)C1 [Flavopiridol (Alvocidib)] | -2.55 ± 4.6
Cl.NC(=O)c1cnc(N[C@@H]2CCCC[C@@H]2N)nc1Nc1cccc(-n2nccn2)c1 | -0.93 ± 1.4
Cn1ncc(Cl)c1-c1cc(C(=O)N[C@H](CN)Cc2ccc(F)c(F)c2)oc1Cl | 33.2 ± 9.4
N#CC[C@@H](C1CCCC1)n1cc(-c2ncnc3[nH]ccc23)cn1 | 19.4 ± 9.1
CC(C)(CCCCCC(O)CCCCCC(C)(C)C(=O)O)C(=O)O | 0.88 ± 3.4
CCN1CCN(Cc2ccc(C(=O)Nc3ccc(C)c(Oc4ccc5c(c4)CC(=O)N5)c3)cc2C(F)(F)F)CC1 | -7.33 ± 8.7
CN1CCN(c2ccc(-c3ccncc3-c3cc(F)c(O)c(F)c3)cc2)CC1 | 1.75 ± 5.2
O=C1NC(=O)/C(=C/c2ccc3c(c2)OC(F)(F)O3)S1 | -3.7 ± 5.9
Cc1cc(Nc2nc(N[C@@H](C)c3ccc(F)cc3)c(C#N)cc2F)n[nH]1 | 56.3 ± 7.3

SMILES | percent reduction in TR-FRET probe signal [%]
CC(C)CC(NC(=O)C(Cc1ccccc1)NC(=O)C(CCC(N)=O)NC(=O)C(Cc1ccc(O)cc1)NC(=O)C(C)NC(=O)CNC(=O)C(CCCCN)NC(=O)C(Cc1c[nH]c2ccccc12)NC(=O)C(NC(=O)C(Cc1c[nH]c2ccccc12)NC(=O)C(CCCCN)NC(=O)CNC(=O)C(CC(N)=O)NC(=O)C(CCC(=O)O)NC(=O)C(Cc1c[nH]c2ccccc12)NC(=O)C(NC(=O)C(Cc1c[nH]c2ccccc12)NC(=O)C(CO)NC(=O)CNC(=O)C1CCCN1C(=O)C(Cc1c[nH]c2ccccc12)NC(=O)C(CCC(N)=O)NC(=O)C(Cc1ccccc1)NC(=O)CNC(=O)C(N)Cc1c[nH]cn1)C(C)O)C(C)O)C(=O)NC(CCCCN)C(=O)NCC(=O)NCC(=O)NCC(=O)NCC(=O)NC(CO)C(=O)NC(CCCNC(=N)N)C(=O)NC(CCCNC(=N)N)C(=O)NC(CCCNC(=N)N)C(=O)NC(CCCNC(=N)N)C(=O)NC(CCCNC(=N)N)C(=O)NC(CCCNC(=N)N)C(=O)NC(CCCNC(=N)N)C(=O)NC(CCCNC(=N)N)C(=O)NC(CCCNC(=N)N)C(=O)O (stereo not drawn) | -15.1 ± 6.2
COc1ccc(S(=O)(=O)N(CCO)c2ccccc2CN(C)C/C=C/c2ccc(Cl)cc2)cc1.O=P(O)(O)O [KN-93 Phosphate] | -9.18 ± 9.6
CC(C)c1cnn2c(NCc3ccccc3)cc(NCCCCCCN)nc12.Cl | -3.89 ± 4.8
O=C(/C=C/c1ccc(O)c(O)c1)c1ccc(O)cc1O [Butein] | 4.05 ± 5.4
CCCS(=O)(=O)Nc1ccc(F)c(C(=O)c2c[nH]c3ncc(-c4ccc(Cl)cc4)cc23)c1F [Vemurafenib (PLX4032, RG7204)] | 4.16 ± 3
O=C(Nc1cccnc1)c1cc(-c2ccnc(F)c2)ccc1OCc1ccccc1 | -0.16 ± 3.2
C=CC(=O)Nc1cccc(Nc2nc(Nc3ccc(N4CCN(C(C)=O)CC4)cc3OC)ncc2C(F)(F)F)c1 | -2.96 ± 7.5
O=C1NC(=O)C(c2ccccc2[N+](=O)[O-])=C1Nc1ccc(O)c(Cl)c1 | -2.58 ± 9.4
Nc1nc(Nc2ccc(S(N)(=O)=O)cc2)nn1C(=O)c1c(F)cccc1F | 27.8 ± 16
Cc1cc(Nc2cc(N3CCN(C)CC3)nc(Sc3ccc(NC(=O)C4CC4)cc3)n2)n[nH]1 [VX-680 (Tozasertib, MK-0457)] | 10.3 ± 20
CC(C)(C)c1cc(NC(=O)Nc2ccc(-c3cn4c(n3)sc3cc(OCCN5CCOCC5)ccc34)cc2)no1 [Quizartinib (AC220)] | 9.26 ± 2.9
Nc1ccc(-c2ccc3ncc4ccc(=O)n(-c5cccc(C(F)(F)F)c5)c4c3c2)cn1 [Torin 2] | 1.07 ± 4.9
O=C1NC(=O)C(c2cnc3ccccn23)=C1c1cn2c3c(cc(F)cc13)CN(C(=O)N1CCCCC1)CC2 | -14.7 ± 8.7
Cn1cc(-c2ccc3nnc(C(F)(F)c4ccc5ncccc5c4)n3n2)cn1 | -0.537 ± 18
COc1cc2ncnc(Nc3ccc(O)c(Br)c3)c2cc1OC | -7.2 ± 7.7
CCc1cc(Nc2nccc(-c3c(-c4ccc(OC)c(C(=O)Nc5c(F)cccc5F)c4)nc4ccccn34)n2)c(OC)cc1N1CCC(N2CCN(S(C)(=O)=O)CC2)CC1 | -12.2 ± 12
CNS(=O)(=O)C[C@H]1CC[C@H](N(C)c2ncnc3[nH]ccc23)CC1.O=C(O)/C=C\C(=O)O [Oclacitinib] | 6.94 ± 17
Cc1c(NC(=O)OC[C@@H]2COCCN2)cn2ncnc(Nc3ccc4c(cnn4Cc4cccc(F)c4)c3)c12 | -10.7 ± 4.8
c1cncc(CN2CCC(n3ncc4c(N5CCOCC5)nc(-c5ccc6[nH]ccc6c5)nc43)CC2)c1 | 6.62 ± 13
